The results in this text go back to PubChem BioAssay (Tox21).

Experiment [1] can be described thus: Nuclear factor erythroid 2-related factor 2/antioxidant responsive element (Nrf2/ARE) small molecule agonists: qHTS cell viability counter screen in human keratinocytes (AID 1919968; active = well fitted curve in the direction sought with a large enough effect in the repeat runs; an effect the other way counts as inactive or inconclusive; note: nearly all actives have a fitted effect of over 55% in size). The essentials:
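KeratinoSens HaCaT cells, 1,500/well, preincubated 5 h, then exposed to compounds in DMSO for 23 h at 37 C/5% CO2. Viability read as CellTiter-Fluor fluorescence after 1 h, in the same wells as the ARE-luciferase read.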
(In general: In qHTS, concentration-response curves come from the screen itself.)

Experiment [2] is described as follows: Nuclear factor erythroid 2-related factor 2/antioxidant responsive element (Nrf2/ARE) small molecule agonists: luciferase reporter gene qHTS assay in human keratinocytes (AID 1919969). Note: nearly all actives have a fitted effect of over 35% in size. Note: potency is the fitted concentration of half-maximal effect. In general terms: Reporter assays use an easily measured gene product as a stand-in for the process of interest.
In experiment [3] the target is Gonadotropin-releasing hormone receptor (Homo sapiens) (UniProt P30968). Kind of experiment: Human gonadotropin-releasing hormone receptor (GnRHR) small molecule agonists, calcium flux assay in GnRHR-HEK293 cells (AID 1920063). Note: nearly all actives have a fitted effect of over 35% in size. In short, it runs like this: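 HEK293 cells stably expressing human GnRHR were dye-loaded for 1 h at 37 C. Compound was added in agonist mode and fluorescence (Ex/Em 480/540) recorded kinetically for 3 min. Fifteen concentrations, triplicates.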

Experiment [4] addresses KiSS-1 receptor (Homo sapiens) (UniProt Q969F8). Kind of experiment: Human kisspeptin (KISS1R) small molecule agonists, calcium flux assay in KISS1R-HEK293 cells (AID 1920064; active = well fitted curve in the direction sought with a large enough effect in the repeat runs; an effect the other way counts as inactive or inconclusive). In short, it runs like this: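 HEK293 cells stably expressing human KISS1R were loaded with calcium dye for 1 h at 37 C, then given compound; fluorescence (Ex/Em 480/540) was read kinetically for 3 min. Fifteen concentrations, triplicate.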

A short description of experiment [5]: G protein-coupled receptor (GPCR) small molecule agonists, calcium flux assay: HEK293 wild type cell line counter screen (AID 1920065). The essentials: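 Wild-type HEK293 cells plated 18 h, loaded with calcium dye 1 h at 37 C, then compounds added in agonist mode (ATP as positive control). Kinetic fluorescence Ex/Em 480/540 recorded 3 min at 1 sec intervals; 15 concentrations, triplicate.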
(Calcium flux is commonly read through the fluorescence of an indicator in the cells.)

Experiment [6] can be described thus: p53 small molecule agonists, cell-based qHTS assay with human liver microsomes (AID 1963577). The essentials:
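Fluorescence of the beta-lactamase reporter in p53RE-bla cells, detected with LiveBLAzer substrate (2 h, room temperature, dark), served as the read-out after 16 h compound exposure at 37 C with human liver microsomes and NADPH, each 0.5 mg/mL final.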

Experiment [7] can be described thus: p53 small molecule agonists, cell-based qHTS assay with rat liver microsomes (AID 1963578). The essentials:
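Cells carrying a p53 response element–beta-lactamase reporter were plated and rested 5 h, then dosed with compound in DMSO plus rat liver microsomes and NADPH, each at 0.5 mg/mL final. After 16 h at 37 C, LiveBLAzer substrate was added for 2 h.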

Experiment [8] is described as follows: p53 small molecule agonists, cell-based qHTS assay with rat liver microsomes: qHTS cell viability counter screen (AID 1963580). Note: nearly all actives have a fitted effect of over 45% in size. The essentials:
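p53RE-bla HCT-116 cells (4,000/well) rested 5 h at 37 C, then given Tox21 compounds in DMSO with rat liver microsomes (0.5 mg/mL final) plus NADPH (0.5 mg/mL final) for 16 h at 37 C. Viability read by CellTiter-Glo luminescence after 30 min at room temperature.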

A short description of experiment [9]: p53 small molecule agonists, cell-based qHTS assay: qHTS cell viability counter screen (AID 1963581). Note: nearly all actives have a fitted effect of over 45% in size. In short, it runs like this:
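p53RE-bla HCT-116 cells, compounds added 5 h after plating and incubated 16 h at 37 C. Cytotoxicity measured in the same wells as intracellular ATP by CellTiter-Glo luminescence after 30 min at room temperature.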

Experiment [10] is described as follows: p53 small molecule agonists, cell-based qHTS assay (AID 1963582; active = well fitted activation curve with a large enough effect in the signal ratio in the repeat runs, not every such curve was filed as active; the % refers to the signal ratio). The essentials:
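p53RE-bla reporter cells, compounds added in DMSO after 5 h plating, incubated 16 h at 37 C. Beta-lactamase read via 2 h room-temperature LiveBLAzer B/G FRET substrate, fluorescence intensity.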

The target in experiment [11] is 5-hydroxytryptamine receptor 2A (Homo sapiens) (UniProt P28223). Kind of experiment: 5-hydroxytryptamine receptor 2A (HTR2A) small molecule antagonists, cell-based qHTS assay (AID 1963586). Note: nearly all actives have a fitted effect of over 45% in size. In short, it runs like this: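 Antagonist-mode intracellular calcium assay: DOI (4 nM) added after 5 min compound pre-incubation at room temperature to dye-loaded HTR2A-CHO cells. Fluorescence followed for 3 min, sampled every second.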

Experiment [12] shares this target. Kind of experiment: 5-hydroxytryptamine receptor 2A (HTR2A) small molecule agonists, cell-based qHTS assay (AID 1963587). Note: nearly all actives have a fitted effect of over 30% in size. In short, it runs like this:
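HTR2A-CHO cells, plated 18 h at 37 C/5% CO2, dye-loaded 1 h at 37 C; compounds in DMSO added by pin tool (agonist mode). Intracellular calcium flux read as kinetic fluorescence on FDSS over 2 min at 1 s intervals.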

For experiment [13], the target named is Muscarinic acetylcholine receptor M1 (Homo sapiens) (UniProt P11229). Kind of experiment: Cholinergic receptor muscarinic 1 (CHRM1) small molecule antagonists, cell-based qHTS assay (AID 1963588). Note: nearly all actives have a fitted effect of over 40% in size. In short, it runs like this:
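CHRM1-CHO calcium-flux assay, antagonist mode. Cells were seeded 18 h, dye-loaded 1 h at 37 C and given compound for 5 min at RT, then acetylcholine was added at 50nM. FDSS fluorescence was read 3 min; 15 concentrations, three runs.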

Experiment [14] has the same target. Kind of experiment: Cholinergic receptor muscarinic 1 (CHRM1) small molecule agonists, cell-based qHTS assay (AID 1963589). Note: nearly all actives have a fitted effect of over 35% in size. The essentials:
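CHO cells stably expressing human CHRM1 were loaded with calcium dye for 1 h at 37 C, then compound was added in agonist mode. Intracellular calcium fluorescence was followed kinetically at 1 s intervals. Fifteen concentrations were tested in three independent runs.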

A short description of experiment [15]: cAMP Responsive Elements (CRE) small molecule agonists, cell-based qHTS assay (AID 1963590). In short, it runs like this:
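CRE-bla HEK 293T cells, 2,000/well in DMEM with 10% dialyzed FBS and 25 mM HEPES, pre-incubated 18 h at 37 C, then exposed to compound 3 h at 37 C. Beta-lactamase reporter read with LiveBLAzer B/G FRET substrate after 2 h at room temperature.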

Experiment [16] in a line: cAMP Responsive Elements (CRE) small molecule antagonists, cell-based qHTS assay (AID 1963591; active = well fitted inhibition curve with a large enough effect in the signal ratio in the repeat runs, not every such curve was filed as active; the % refers to the signal ratio). In short, it runs like this: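 CRE-bla HEK293T cells plated 18 h, then given compound plus NKH477 at 0.25 uM final for 3 h at 37C. Beta-lactamase reporter read with LiveBLAzer B/G FRET substrate after 2 h at room temperature.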
Experiment [17] concerns the target Beta-2 adrenergic receptor (Homo sapiens) (UniProt P07550). Kind of experiment: Adrenergic beta2 receptor (ADRB2) small molecule antagonists, cell-based qHTS assay (AID 1963592). Note: series mostly up to about 92 µM; nearly all actives have a fitted effect of over 50% in size. The essentials:
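Cells (CHO, stable ADRB2 overexpression) incubated 18-20hr at 37C; compounds added from DMSO; agonist mix (1nM isoproterenol, 100uM IBMX, 25uM Ro-20-1724) added; 0.5hr RT; d2-cAMP and anti-cAMP-cryptate added; 1hr RT; 665/615 nm read.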

The target of experiment [18] is D(2) dopamine receptor (Homo sapiens) (UniProt P14416). Kind of experiment: Dopamine D2 receptor (DRD2) small molecule agonists, cell-based qHTS assay (AID 1963594). Note: nearly all actives have a fitted effect of over 35% in size. In short, it runs like this: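 HEK293 cells stably expressing DRD2 were cultured 24 h at 37 C, then given Ro20-1724 (0.1 mM final) and compounds for 10 min at room temperature. NKH477 (200nM) was then added for 30 min. cAMP was read by HTRF.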

The target is the same in experiment [19]. Kind of experiment: Dopamine D2 receptor (DRD2) small molecule antagonists, cell-based qHTS assay (AID 1963595; active = well fitted inhibition curve with a large enough effect in the signal ratio in the repeat runs, with a control signal flat; the % refers to the signal ratio). The essentials: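 In this cell-based antagonist screen, compounds act for 10 min at room temperature before a 30 min challenge with 12 nM quinpirole and 200 nM NKH477. cAMP is quantified by HTRF competition in DRD2-HEK293 cells containing 0.1 mM Ro20-1724.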

The nature of experiment [20]: p53 small molecule agonists, cell-based qHTS assay with human liver microsomes: qHTS cell viability counter screen (AID 1963579). Note: nearly all actives have a fitted effect of over 45% in size. In short, it runs like this:
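Cytotoxicity counter screen: p53RE-bla, 4,000 cells/well; 5 h settle, 37 C/5% CO2; cpd + HLM 0.5 mg/mL + NADPH 0.5 mg/mL (final); 16 h, 37 C; CellTiter-Glo, 30 min RT, luminescence.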

Values without a mark were called inactive. Records with an inconclusive call do not appear. Calls of active or inactive are those of the source. Unless noted, calls come from the whole dose curve.

Sequence of Beta-2 adrenergic receptor (Homo sapiens) (P07550 whole entry, looked up): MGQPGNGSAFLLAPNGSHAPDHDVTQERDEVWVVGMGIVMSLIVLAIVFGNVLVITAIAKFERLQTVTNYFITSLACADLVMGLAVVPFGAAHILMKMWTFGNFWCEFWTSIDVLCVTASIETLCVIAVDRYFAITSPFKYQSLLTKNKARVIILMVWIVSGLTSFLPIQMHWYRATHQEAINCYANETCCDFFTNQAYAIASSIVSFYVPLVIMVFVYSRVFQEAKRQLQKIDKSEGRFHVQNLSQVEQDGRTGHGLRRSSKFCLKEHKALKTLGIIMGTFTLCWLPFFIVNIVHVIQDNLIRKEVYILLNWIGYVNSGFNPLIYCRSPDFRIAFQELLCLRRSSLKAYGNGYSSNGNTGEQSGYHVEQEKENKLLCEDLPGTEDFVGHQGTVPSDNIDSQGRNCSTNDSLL
Sequence of Muscarinic acetylcholine receptor M1 (Homo sapiens) (P11229 whole entry, looked up): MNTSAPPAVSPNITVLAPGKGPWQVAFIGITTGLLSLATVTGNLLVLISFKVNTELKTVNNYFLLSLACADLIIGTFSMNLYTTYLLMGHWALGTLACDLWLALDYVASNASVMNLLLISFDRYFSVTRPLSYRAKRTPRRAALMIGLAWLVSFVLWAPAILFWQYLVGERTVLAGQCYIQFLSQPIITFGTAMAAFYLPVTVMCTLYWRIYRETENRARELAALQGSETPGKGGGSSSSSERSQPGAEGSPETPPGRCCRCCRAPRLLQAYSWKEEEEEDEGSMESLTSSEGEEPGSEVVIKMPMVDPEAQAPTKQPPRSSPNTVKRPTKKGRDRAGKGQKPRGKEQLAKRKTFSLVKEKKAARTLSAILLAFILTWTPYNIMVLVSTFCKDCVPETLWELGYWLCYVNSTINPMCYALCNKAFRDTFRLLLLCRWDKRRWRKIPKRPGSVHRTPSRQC
Sequence of Gonadotropin-releasing hormone receptor (Homo sapiens) (P30968 whole entry, looked up): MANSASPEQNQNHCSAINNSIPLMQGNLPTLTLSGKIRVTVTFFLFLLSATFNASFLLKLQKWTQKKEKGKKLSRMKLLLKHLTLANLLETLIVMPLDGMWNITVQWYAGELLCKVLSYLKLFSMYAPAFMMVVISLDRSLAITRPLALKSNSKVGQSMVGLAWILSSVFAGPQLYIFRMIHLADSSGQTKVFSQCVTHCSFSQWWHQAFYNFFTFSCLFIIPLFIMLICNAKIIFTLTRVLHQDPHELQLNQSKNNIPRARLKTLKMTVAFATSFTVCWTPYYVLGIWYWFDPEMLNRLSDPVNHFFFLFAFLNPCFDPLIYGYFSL
Sequence of D(2) dopamine receptor (Homo sapiens) (P14416 whole entry, looked up): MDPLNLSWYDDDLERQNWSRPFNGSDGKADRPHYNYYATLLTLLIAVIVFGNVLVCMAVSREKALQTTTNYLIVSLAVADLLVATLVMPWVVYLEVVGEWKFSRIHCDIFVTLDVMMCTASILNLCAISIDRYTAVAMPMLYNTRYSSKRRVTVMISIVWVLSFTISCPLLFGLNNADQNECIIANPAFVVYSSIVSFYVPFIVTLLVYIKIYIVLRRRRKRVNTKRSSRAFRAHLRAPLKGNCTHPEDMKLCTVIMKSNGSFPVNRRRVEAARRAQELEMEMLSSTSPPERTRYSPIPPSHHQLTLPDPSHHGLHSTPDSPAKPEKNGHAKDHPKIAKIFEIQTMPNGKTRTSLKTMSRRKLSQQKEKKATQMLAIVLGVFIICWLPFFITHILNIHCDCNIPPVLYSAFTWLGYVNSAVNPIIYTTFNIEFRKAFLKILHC
Sequence of 5-hydroxytryptamine receptor 2A (Homo sapiens) (P28223 whole entry, looked up): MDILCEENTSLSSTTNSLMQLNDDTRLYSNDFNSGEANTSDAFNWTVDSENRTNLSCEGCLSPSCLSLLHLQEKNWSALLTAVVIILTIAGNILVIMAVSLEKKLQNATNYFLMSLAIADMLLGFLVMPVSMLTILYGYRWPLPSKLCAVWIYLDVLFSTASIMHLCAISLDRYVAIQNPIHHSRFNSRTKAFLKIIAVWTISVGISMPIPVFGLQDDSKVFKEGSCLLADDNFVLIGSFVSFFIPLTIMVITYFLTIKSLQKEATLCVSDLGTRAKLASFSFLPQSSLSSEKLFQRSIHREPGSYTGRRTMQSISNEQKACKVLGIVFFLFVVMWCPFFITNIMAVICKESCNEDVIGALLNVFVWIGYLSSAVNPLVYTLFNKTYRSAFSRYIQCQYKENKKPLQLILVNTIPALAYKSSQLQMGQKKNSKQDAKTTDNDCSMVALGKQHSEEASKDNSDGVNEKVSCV
Sequence of KiSS-1 receptor (Homo sapiens) (Q969F8 whole entry, looked up): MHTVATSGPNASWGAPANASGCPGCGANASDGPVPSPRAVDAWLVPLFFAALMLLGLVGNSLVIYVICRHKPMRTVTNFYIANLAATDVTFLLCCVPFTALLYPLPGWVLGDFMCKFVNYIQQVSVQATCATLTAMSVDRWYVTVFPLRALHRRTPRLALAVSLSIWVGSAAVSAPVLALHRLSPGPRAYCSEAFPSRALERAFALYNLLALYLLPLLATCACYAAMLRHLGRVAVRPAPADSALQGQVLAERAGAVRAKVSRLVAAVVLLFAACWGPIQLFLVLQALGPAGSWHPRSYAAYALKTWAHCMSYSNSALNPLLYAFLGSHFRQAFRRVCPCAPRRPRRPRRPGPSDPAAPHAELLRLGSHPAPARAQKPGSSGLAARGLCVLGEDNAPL

Turning to `Cc1cc(-n2nc3ccc(Cl)cc3n2)c(O)c(C(C)(C)C)c1`, the Potency result in experiment [1], in experiment [2], in experiment [3], in [6], in experiment [7] and in [8] was “inactive” each time. Further, the Potency entry in [9], in [10], in [11], in [12], in [13] and in experiment [14] was “inactive” in each case. In addition, the Potency entry in [15], in [16], in experiment [17], in [18] and in experiment [19] was “inactive” throughout. Further, the outcome in experiment [4] and in experiment [5] was inactive.

For the compound `CC1=C(/C=C/C(C)=C/C=C/C(C)=C\C(=O)O)C(C)(C)CCC1`, the Potency result in experiment [1], in experiment [3], in experiment [6], in [7], in experiment [20] and in experiment [16] was “inactive” throughout. The Potency result in [17], in [18] and in experiment [19] was “inactive” each time. The Potency in [2] is 68.8 µM (active). Besides, the result in [4] and in [5] was inactive.

For `CO[Si](OC)(OC)OC`, the Potency result in experiment [1], in [2], in experiment [3], in experiment [6], in [7] and in [8] was “inactive” in each case. Besides, the Potency entry in [9], in [10], in experiment [11], in [12], in experiment [14] and in experiment [15] was “inactive” each time. Also, the Potency result in experiment [16], in experiment [17], in experiment [18] and in experiment [19] was “inactive” in each case. Further, the outcome in [4] and in [5] was inactive.

As for `CNC(=O)N(c1ccccc1)c1ccccc1`, the Potency entry in [1], in experiment [2], in experiment [3], in experiment [6], in [7] and in experiment [8] was “inactive” in each case. Moreover, the Potency entry in experiment [9], in [10], in experiment [11], in [12], in experiment [14] and in experiment [15] was “inactive” each time. The Potency entry in experiment [16], in experiment [17], in [18] and in [19] was “inactive” in each case. Also, the result in experiment [4] and in experiment [5] was inactive.

Take `Cc1c[nH]c2ccccc12`: the Potency result in experiment [1], in experiment [2], in experiment [3], in experiment [6], in experiment [7] and in [8] was “inactive” throughout. The Potency entry in experiment [9], in [10], in experiment [11], in [12], in experiment [13] and in experiment [14] was “inactive” throughout. Further, the Potency result in experiment [15], in [17] and in [19] was “inactive” throughout. Moreover, the outcome in experiment [4] and in [5] was inactive.

Regarding `CC(C)(O)c1ccc(CNC(=O)c2cccnc2Oc2ccc(F)cc2)cc1`, the Potency entry in experiment [1], in experiment [2], in [3], in experiment [6], in [7] and in [8] was “inactive” throughout. Moreover, the Potency result in [9], in [10], in [11], in [12], in experiment [13] and in experiment [14] was “inactive” in each case. Also, the Potency result in experiment [17], in experiment [18] and in experiment [19] was “inactive” each time. The result in experiment [4] and in experiment [5] was inactive.

As to `COCC(=O)Nc1c(I)c(C(=O)NCC(O)CO)c(I)c(C(=O)N(C)CC(O)CO)c1I` (centres undefined), the Potency result in [1], in experiment [2], in experiment [3], in experiment [6], in experiment [7] and in experiment [8] was “inactive” in each case. The Potency result in experiment [9], in experiment [10], in experiment [11], in experiment [12], in [14] and in experiment [15] was “inactive” in each case. Further, the Potency entry in experiment [16], in experiment [17], in experiment [18] and in experiment [19] was “inactive” throughout. The outcome in experiment [4] and in [5] was inactive.
